Results filed as inconclusive are left out. Some structures have more than one record in an assay (separate samples or runs), and their calls can disagree. The source made the active and inactive calls. The calls were made as follows: active = hit-call score of the fitted dose curve at least 0.9, where 1 is the maximum; inconclusive = response in the unintended direction; inactive = score below 0.9.
Experiments:
[1] = target: Cellular tumor antigen p53 (Homo sapiens) (UniProt P04637); assay: TOX21_p53_BLA_p5_ratio: Tox21 HCT-116 p53 Agonism Beta-lactamase Assay, Ratio, Phase 5 (AID 2283599)
How it was run: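 Beta-lactamase reporter ratio (blue 460 nm over green 530 nm, 405 nm excitation) after 2 h CCF4-AM loading, in HCT-116 cells exposed 16 h at 37 C to compounds pinned at 217-fold dilution. Increases relative to DMSO baseline scored.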

[2] = TOX21_p53_BLA_p5_viability: Viability Assessment in the Tox21 HCT-116 p53 Agonism Beta-lactamase Assay, Phase 5 (AID 2283600)
How it was run: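 After the 460/530 nm beta-lactamase measurement, the wells received an ATP-detection luciferase reagent; signal was read 30 min later at RT. Compound treatment lasted 16 h on cells pre-incubated 5 h post-seeding.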

[3] = target: Cellular tumor antigen p53 (Homo sapiens) (UniProt P04637); assay: TOX21_p53_BLA_p4_ratio: Tox21 HCT-116 p53 Agonism Beta-lactamase Assay, Ratio, Phase 4 (AID 2283601)
How it was run: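 Signal is the blue/green (460nm/530nm) ratio of cleaved versus uncleaved CCF4-AM substrate, read after 2 h substrate loading. Cells were HCT116 carrying the p53-responsive beta-lactamase reporter, dosed 16 h at 37C, 5% CO2; CellTiter-Glo measured in parallel.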

[4] = Tanguay_ZF_120hpf_MORT_legacy: (Legacy) Oregon State University Tanguay Lab 120 Hour Post-fertilization zebrafish Assay for Mortality (AID 2283633);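 as to AC50: fitted as increase in binary mortality versus DMSO negative control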
How it was run: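 Static waterborne exposure from 6 to 120 hpf at 28C of single dechorionated wild-type (5D) embryos per well, 0.64% DMSO final. Death recorded present/absent by brightfield at 24 and 120 hpf.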

[5] = Tanguay_ZF_120hpf_YSE_legacy: (Legacy) Oregon State University Tanguay Lab 120 Hour Post-fertilization zebrafish Assay for Yolk Sac Edema (AID 2283634);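 as to AC50: actives raise the incidence of yolk sac edema above the DMSO baseline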
How it was run: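 Presence or absence of yolk sac edema was recorded at 120 hpf in surviving larvae. These were wild-type Tropical 5D embryos, chorion removed at 4 hpf, held in static exposure at 28C from 6 hpf with 0.64% DMSO vehicle.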

[6] = Tanguay_ZF_120hpf_AXIS_legacy: (Legacy) Oregon State University Tanguay Lab 120 Hour Post-fertilization zebrafish Assay for Body Axis Malformation (AID 2283635);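 as to AC50: potency for an increased fraction of larvae scored with body axis malformation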
How it was run: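 Binary scoring of axis defects at 120 hpf under brightfield, fitted positive versus DMSO. Tropical 5D embryos, chorion removed by pronase at 4 hpf, were singly exposed in sealed, dark plates at 28C from 6 hpf; DMSO 0.64% final.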

[7] = Tanguay_ZF_120hpf_EYE_legacy: (Legacy) Oregon State University Tanguay Lab 120 Hour Post-fertilization zebrafish Assay for Eye Malformation (AID 2283636)
How it was run: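 Read-out is binary presence or absence of eye malformation, scored by brightfield microscopy at 120 hpf. Single larvae were exposed from 6 hpf in embryo medium containing 0.64% DMSO, with DMSO as baseline.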

[8] = Tanguay_ZF_120hpf_SNOU_legacy: (Legacy) Oregon State University Tanguay Lab 120 Hour Post-fertilization zebrafish Assay for Snout Malformation (AID 2283637)
How it was run: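 Snout malformation read as a yes/no call on brightfield images of 120 hpf larvae (Tropical 5D strain). Static exposure began at 6 hpf on dechorionated embryos in 0.64% DMSO, with gain of signal analysed versus DMSO controls.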

[9] = Tanguay_ZF_120hpf_JAW_legacy: (Legacy) Oregon State University Tanguay Lab 120 Hour Post-fertilization zebrafish Assay for Jaw Malformation (AID 2283638);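 as to AC50: active means more embryos with jaw malformation than DMSO controls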
How it was run: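 Binary jaw-malformation call at 120 hpf by brightfield microscopy. Embryos (Tropical 5D strain, chorion removed at 4 hpf) were dosed statically at 6 hpf, one per well, at 28C with 0.64% DMSO. Embryos that died were not scored.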

[10] = TOX21_p53_BLA_p4_viability: Viability Assessment in the Tox21 HCT-116 p53 Agonism Beta-lactamase Assay, Phase 4 (AID 2283597);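 also: hits lower the luminescence signal meaning cytotoxicity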
How it was run: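 Following a 16 h exposure at 37C, the treated HCT116 wells were first read for the FRET ratio. They were then lysed with CellTiter-Glo, and ATP luminescence was recorded after 30 min at room temperature.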

Measured: AC50

Sequence of Cellular tumor antigen p53 (Homo sapiens) (P04637 whole entry, looked up): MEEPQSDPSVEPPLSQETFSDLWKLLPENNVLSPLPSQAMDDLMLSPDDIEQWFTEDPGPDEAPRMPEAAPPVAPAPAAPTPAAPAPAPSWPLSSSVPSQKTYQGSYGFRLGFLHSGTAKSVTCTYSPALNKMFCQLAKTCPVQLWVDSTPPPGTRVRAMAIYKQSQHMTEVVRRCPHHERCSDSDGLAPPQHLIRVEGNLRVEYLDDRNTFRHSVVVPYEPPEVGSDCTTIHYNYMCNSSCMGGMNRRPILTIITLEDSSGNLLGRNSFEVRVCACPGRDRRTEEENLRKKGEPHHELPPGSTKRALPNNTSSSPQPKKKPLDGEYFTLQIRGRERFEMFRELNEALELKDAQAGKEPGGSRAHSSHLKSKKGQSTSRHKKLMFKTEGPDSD

Cc1c(C(=O)O)c(O)cc2c1C(=O)c1c(O)c([C@@H]3O[C@H](CO)[C@@H](O)[C@H](O)[C@H]3O)c(O)c(O)c1C2=O
not listed: [9] | [10]
inactive: all other assays above

O=C(OCCCCCOC(=O)c1ccccc1)c1ccccc1
not listed: [10]
inactive: all other assays above

Cc1ccccc1Cl
not listed: [10]
inactive: all other assays above

C=CCOC(=O)c1ccccc1C(=O)OCC=C
active: [4] 13.9 µM | [5] 30.9 µM
not listed: [9] | [10]
inactive: all other assays above

Oc1ccc2ccccc2c1N=Nc1ccccc1
active: [5] 43.7 µM | [6] 17.3 µM | [8] 43.8 µM
not listed: [9] | [10]
inactive: all other assays above

CCOc1ccc2c(c1)C(C)=CC(C)(C)N2
inactive: [1] | [2] | [3] | [4] | [5] | [6] | [7]
active: [1] 67.7 µM | [3] 76.6 µM | [8] 19.4 µM | [9] 15.9 µM

CC1=C(/C=C/C(C)=C/C=C/C(C)=C/CO)C(C)(C)CCC1
active: [1] 86.4 µM
inactive: [1] | [2] | [3] | [4] | [5] | [6] | [7] | [8]

COc1cc(C=O)ccc1O
inactive: [1] | [2] | [3] | [4]
active: [5] 43.3 µM | [6] 49.2 µM | [7] 60.5 µM | [8] 36.6 µM

Cc1ccc(Cl)cc1
not listed: [9] | [10]
inactive: all other assays above

CC=Cc1ccc(O)c(OC)c1
not listed: [8] | [9] | [10]
inactive: all other assays above

C=CCc1ccc(O)c(OC)c1
not listed: [10]
inactive: all other assays above

C1CCC(SSC2CCCCC2)CC1
inactive: [1] | [2] | [3] | [4] | [5] | [6]

Cc1ccc(C)c(C)c1
not listed: [8] | [10]
inactive: all other assays above

COCCOCCOC
not listed: [9] | [10]
inactive: all other assays above

Cc1ccc(N(C)C)cc1
not listed: [9] | [10]
inactive: all other assays above

NC(=O)Cn1c(=O)cc(CCN2CCN(c3nccc4sccc34)CC2)c2ccc(F)cc21
inactive: [10] | [4] | [5] | [7] | [8]

CCCCCCCCCCCC(=O)OC
not listed: [9] | [10]
inactive: all other assays above

CCCCCCCCCCCCCCCCCC(=O)O
inactive: [4] | [5] | [6] | [7] | [8] | [9]

Cc1cc(NC(=O)C(=O)O)cc(C)c1Oc1ccc(O)c2c1CCC2
inactive: [1] | [3] | [4] | [7]
active: [5] 0.0678 µM | [6] 0.526 µM | [8] 0.0742 µM | [9] 0.0689 µM

Nc1ccccc1N
active: [5] 46.3 µM
not listed: [6] | [9] | [10]
inactive: all other assays above

COc1ccc(S(=O)(=O)N2C(=O)[C@@](c3ccccc3OC)(N3C[C@H](O)C[C@H]3C(=O)N(C)C)c3cc(Cl)ccc32)c(OC)c1
active: [1] 75 µM | [2] 77.4 µM | [3] 86.6 µM
not listed: [6] | [10]
inactive: all other assays above
